# Target: RSF1
# Assay: pooled miR-30 sensor sort-seq; sequence = guide strand
# Settings: shRNA
# Further: reference of the scale not given here.
row,Sequence,sensor-assay potency score (higher = more potent)
1,TTGATCTTCAGAAAAGTCTGGC,0.121
2,TTCTTTTGGTACTTCTCCGTTG,-0.632
3,TAGAATTTGTATCTTTCTCTGA,0.105
4,TATTTCTTTACCACGTCGCAAA,-1.15
5,TAAGGCAACATCCAAATCCTGC,-1.12
6,TTGAGATCCATCACTGATCTTG,0.36
7,TTCTTTTCTTTCTTCATCCAAA,-0.992
8,TTGATCATCTTGTTCTTCTATG,-0.223
9,TTTGAGATTGTCATCAAACTGA,0.222
10,TTACCAAGGACCATGAACCTGG,0.217
11,TGTTCTTCTATGTACATTCTGA,0.345
12,TTACTTTAGAATTTGTATCTTT,0.216

# Target: RSPH9
# Assay: as above
# Settings: shRNA
row,Sequence,sensor-assay potency score (higher = more potent)
1,TTCACCTTCATTCACCTTCTGC,-0.502
2,TAGCCATAGTTCTTGGTGCGGG,-0.956
3,TCAATGACAGACACCAAGCGGG,-0.168
4,TTTAGCTCAACAGGCTCCCTGA,-0.548
5,TTTGGGAATGTCATGCTCCAAG,-0.888
